Assay outcomes from PubChem BioAssay.
Hits are enriched below; roughly 2.4% of the tested compounds scored in any of these assays.
PERK inh = inhibitors of human PERK kinase | inhibition, % at 5.6 µM | actives 0.17% (n = 220,000) | AID 1416 | CHO PERK-DD fusion, SEAP luminescence translation reporter;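 active = inhibition above the mean inhibition of all tested compounds plus 3 SD, set separately per screening campaign, cut at about 2.9% in these data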;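 note: PERK kinase domain activated by AP20187 dimerizer at 100 nM; 0% = DMSO with dimerizer and 100% = rapamycin at 8.4 µM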
L929 necroptosis = blocks zVAD induced death of L929 cells | viability rescue, % at 10 µM | actives 0.38% (n = 220,000) | L929 zVAD necroptosis rescue, ATP luminescence, 24 h; with zVAD 60 µM;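 active = activation, scaled between plate controls, above about 75%, limit read from the data; inactive = activation under that limit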;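 note: 0% = zVAD with DMSO and 100% = DMSO alone without zVAD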
PKD1 kinase inh = blocks activity of human protein kinase D1 | inhibition, % (test concentration not listed) | Q15139 | actives 0.056% (n = 200,000) | AID 797 | PKD1 kinase fluorescence polarization assay; in the data active = inhibition above about 50%
Target sequence (Q15139 whole entry, looked up): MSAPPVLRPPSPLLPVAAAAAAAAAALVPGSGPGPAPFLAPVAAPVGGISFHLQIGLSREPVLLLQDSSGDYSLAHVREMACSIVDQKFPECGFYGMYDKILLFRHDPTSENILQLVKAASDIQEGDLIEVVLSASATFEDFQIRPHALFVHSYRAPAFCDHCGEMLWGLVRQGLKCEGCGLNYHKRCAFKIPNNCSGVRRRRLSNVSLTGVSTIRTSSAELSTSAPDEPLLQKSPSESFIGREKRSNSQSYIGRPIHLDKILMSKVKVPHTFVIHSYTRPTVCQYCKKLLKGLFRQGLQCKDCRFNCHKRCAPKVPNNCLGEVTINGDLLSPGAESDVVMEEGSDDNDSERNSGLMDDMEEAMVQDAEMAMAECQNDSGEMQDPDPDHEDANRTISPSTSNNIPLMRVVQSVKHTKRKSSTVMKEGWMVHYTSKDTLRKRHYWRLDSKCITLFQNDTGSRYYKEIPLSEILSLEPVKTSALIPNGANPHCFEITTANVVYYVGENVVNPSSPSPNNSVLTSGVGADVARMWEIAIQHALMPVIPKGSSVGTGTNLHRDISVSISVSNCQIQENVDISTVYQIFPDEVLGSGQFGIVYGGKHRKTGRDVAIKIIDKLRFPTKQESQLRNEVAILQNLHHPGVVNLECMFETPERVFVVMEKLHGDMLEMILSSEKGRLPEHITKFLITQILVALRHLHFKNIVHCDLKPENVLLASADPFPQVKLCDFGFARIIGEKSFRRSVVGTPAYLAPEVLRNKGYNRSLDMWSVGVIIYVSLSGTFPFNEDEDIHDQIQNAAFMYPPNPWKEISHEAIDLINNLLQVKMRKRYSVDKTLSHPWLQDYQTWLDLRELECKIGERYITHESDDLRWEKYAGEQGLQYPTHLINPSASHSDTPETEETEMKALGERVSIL
WT yeast gro inh = growth inhibition of WT yeast, mitochondrial fusion screen; AID 1362; actives 2.1% (n = 190,000); mitochondrial fusion phenotypic screen, WT strain; inhibition, % at 10 µM; in the data active = inhibition above about 58%; tested in S. cerevisiae
DTT redox prof = compounds producing H2O2 with reducing agent – biochemical, NIH compound library profiling, artefact control for MLSCN library redox annotation, primary screen; DTT-dependent redox cycling H2O2, phenol red/HRP absorbance; 100% = 100 µM peroxide control, 0% = buffer; activation, % at 10 µM; actives 0.03% (n = 200,000); AID 878;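 active = activation of at least 50% relative to the plate's high and low controls in the primary single-dose screen; inactive = activation below 50%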;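 note: compound incubated with DTT at 0.8 mM final as the reducing agent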
TNF necrop inh = TNF-alpha cell death inhibition in Jurkat FADD-/- cells; Jurkat FADD-/- TNF necroptosis rescue, ATP luminescence, 24 h; 0 = TNF only, 100 = no-TNF cells; activation (protection from cell death), % at 10 µM; actives 0.068% (n = 220,000);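 active = activation, meaning protection from cell death, of at least 50% relative to plate controls; inactive = activation below 50%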;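 note: necroptosis triggered by 40 ng/mL TNF-alpha added together with compound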
Numbers without * were called inactive; . = no result shown.

SMILES | PERK inh | L929 necroptosis | PKD1 kinase inh | WT yeast gro inh | DTT redox prof | TNF necrop inh
N=c1n(Cc2ccccc2)c2ccccc2n1CC(O)COc1ccc(Cl)cc1Cl (stereo not drawn) | 0 | -3 | 4 | 94* | -1 | -15
COc1ccc(N2C(=O)C3NN=C(C(=O)OCc4ccccc4)C3C2=O)cc1 (stereo not drawn) | 0 | 9 | -11 | -14 | 4 | 1
COc1ccc2nc(NC(=O)CCn3cccc3)sc2c1 | 0 | 92* | 7 | -12 | -1 | 6
C=C(C)C1CC=C(C)/C(=N/NC(=O)COc2ccc(C)cc2)C1 (stereo not drawn) | -1 | 0 | 6 | -10 | 0 | -1
Cc1ccc(N2C(=O)CS/C2=N\C(=S)Nc2ccccc2)cc1 | 0 | 1 | . | . | . | 1
O=C(c1ccc(Cl)cc1)c1ccc(CN2C(=O)c3ccccc3C2=O)o1 | 0 | 0 | -4 | 11 | 2 | -1
CN(C)CCCN(C(=O)c1ccc2c(c1)CCCC2)c1nc2ccc(F)cc2s1 | -1 | 1 | -2 | 87* | 0 | 3
CCCCCCCOC(=O)C[N+](C)(C)CCOC1CC2CCC1(C)C2(C)C (stereo not drawn) | 0 | 2 | 1 | 78* | 1 | -2
Cc1[nH]c2ccccc2c1/C=N/NC(=O)C1CC1(c1ccccc1)c1ccccc1 (stereo not drawn) | 0 | 4 | -5 | 84* | 0 | 3
O=C(Nc1ccc(F)cc1)Nc1ccc([N+](=O)[O-])cn1 | 1 | 7 | 2 | 18 | -1 | 1
COc1cccc(-c2cc3nc(-c4ccccc4)cc(N4CCCC(O)C4)n3n2)c1 (stereo not drawn) | -1 | 29 | -4 | 69* | 0 | 1
O=C(Nc1cccc(Cl)c1)c1csc(-c2ccccc2)n1 | 2 | 0 | -2 | 61* | 2 | -2
Oc1ccccc1Cn1c(-c2ccccc2O)nc2ccccc21 | 0 | 1 | -1 | 10 | 1 | -1
Cc1cc([N+](=O)[O-])cnc1Sc1nccn1C | 0 | 0 | 0 | -5 | 0 | 3
CC(C)OCCCNC(=O)C1CCN(S(=O)(=O)N2CCCC2)CC1 | 0 | 1 | 1 | -4 | 1 | 0
O=C(Nc1ccccc1)N1CCSc2cc(Cl)ccc21 | 3.1* | 0 | -15 | -13 | 1 | -3
CCCCc1noc(-c2c(-c3ccccc3Cl)noc2C)n1 | 2 | 0 | -12 | 53 | -1 | 14
CCCOc1ccc(N2C(=O)CC(N3CCC(c4nc5ccccc5o4)CC3)C2=O)cc1 (stereo not drawn) | 2 | 0 | -5 | 1 | 0 | 1
O=C(C1=C[C@@H](C2CCCCC2)C[C@@H](OCc2ccc(CO)cc2)O1)N1CCN(Cc2ccccc2)CC1 | 1 | 0 | -4 | 64* | 0 | 1
Cc1ccc(NC(=O)COC(=O)CCc2c[nH]c(=O)[nH]2)cc1 | 4.0* | 0 | -8 | 0 | 2 | -2
COc1ccc(-c2cnnc(N/N=C/c3ccc(OC)c(OC)c3)n2)cc1 | 0 | 2 | 2 | 23 | -1 | 0
O=C(Nc1ccccc1C(=O)Nc1nnc(C(F)(F)F)s1)c1ccccc1Cl | 1 | 5 | . | . | . | -13
O=C(CSc1nnc2scc(-c3ccccc3)n12)Nc1ccc2c(c1)OCCO2 | -1 | -1 | -6 | 73* | 0 | -3
O=C(CN(Cc1cccs1)C(=O)CCC(=O)Nc1ccccn1)NCc1ccccc1 | 0 | 2 | -4 | -23 | -1 | 1
On1onc2c3cc(-c4ccccc4)nc3ccc21 | 1 | 23 | -4 | 81* | 2 | -8
SMILES | PERK inh | L929 necroptosis | PKD1 kinase inh | WT yeast gro inh | DTT redox prof | TNF necrop inh
N/C(=N\OC(=O)c1ccccc1Cl)c1ccccc1 | 2 | 0 | 9 | 5 | 2 | -3
COc1ccc(C2Cc3ccccc3C(=O)O2)cc1 (stereo not drawn) | 1 | 0 | 15 | 7 | 0 | 1
Cc1cccn2c(=O)c(C=NCCO)c(Nc3ccc(Cl)cc3)nc12 | 0 | -2 | -7 | -8 | 0 | -10
COc1cc(CCc2ccc3c(c2)OCO3)oc(=O)c1 | . | 1 | . | . | . | -1
Clc1cncc(Cl)c1NNc1c2ccccc2nc2ccccc12 | 1 | 2 | 2 | 83* | 3 | 2
CCCCCCc1cc2cc(S(=O)(=O)c3ccc(Cl)cc3)c(=O)oc2cc1O | 2 | . | -6 | 88* | 0 | -1
Cc1cc2nc(N=C(N)N)nc(C)c2cc1C | 1 | 0 | -9 | -8 | 0 | 6
C=CCNC1=C(Cl)C(=O)N(c2cccc(Cl)c2Cl)C1=O | 1 | 0 | -5 | 64* | 0 | -1
Cc1[nH][nH]c(=O)c1C(c1c(C)[nH][nH]c1=O)c1cn(Cc2ccc(F)cc2)c2ccccc12 | 1 | 1 | -11 | 14 | 0 | -8
Cc1ccc(Cn2ncc3c(N4CCN(c5ccccc5C)CC4)ncnc32)cc1 | -1 | 2 | -10 | 65* | 4 | -2
CC(C)c1cc(C(=O)Nc2cc(Br)ccc2O)no1 | 1 | 1 | -9 | 35 | 0 | 17
COCCSc1ccccc1C(=O)NCc1cccnc1 | -1 | 20 | -11 | -9 | 0 | -1
Nn1c(SCC(=O)Nc2ccc3c(c2)OCO3)nnc1-c1ccncc1 | 0 | 0 | -12 | 88* | 3 | -2
Cn1nc(C(F)(F)F)c(-c2ccccc2)c1NC(=O)CCC(=O)O | 3.5* | 0 | . | . | . | 2
CCOC(=O)c1ccc(Nc2nc(C(=O)OCC)nc3ccccc23)cc1 | -1 | 1 | 1 | 5 | 0 | 0
CC(C)CNC(=O)c1oc2ccccc2c1COc1ccccc1 | 0 | . | -5 | 63* | 0 | 2
NNC(=O)c1cccc(COc2ccc3c(c2)CCC3)c1 | 0 | . | 2 | 81* | 1 | 2
CCS(=O)(=O)Nc1ccc(-c2cc(-c3ccccc3)c3cc(C)ccc3n2)cc1 | 0 | 2 | -4 | 90* | 0 | -1
Oc1cccc(/C=N/N(Cc2ccccc2)c2ccccc2)c1 | 0 | 1 | -8 | 90* | 1 | 0
CC(C)N1CN(c2ccccc2)C(=S)N(c2ccccc2)C1 | 2 | 0 | . | . | . | -3
Cc1ccc2nc(-c3cccnc3)c(Nc3ccccc3C)n2c1 | 0 | 0 | -5 | -11 | 0 | -2
